Source: PubChem
The list is not random: actives were taken first. Their share in the collection is about 7.3%.
SMN2 splice enh: enhancers of SMN2 splice variant expression. HEK293 SMN2-luciferase splicing reporter, luminescence, 30-36 h. Potency, µM (doses to about 46.1 µM), actives largely listed as activators. 210,000 tested, 2.8% active. AID 1458; further: nearly all actives have a fitted effect of over 55% in size
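HEK293 cells carry an SMN2 minigene-luciferase reporter in which exon 7 inclusion puts luciferase in frame. Cells were seeded at 2000 cells/well, attached for 10-12 hours, then exposed to compounds for 30-36 hours at 37C before ONE-Glo luminescence.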
NPC1 promoter act: activators of NPC1 promoter; Huh7 NPC1 promoter luciferase reporter, 24 h; AID 485313; 320,000 tested, 2.4% active; Potency, µM (titrated, usually from 9.22 µM), most hits filed as activators; further: nearly all actives have a fitted effect of over 60% in size
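Compounds in DMSO were transferred onto Huh7 NPC1-luciferase reporter cells pre-incubated 2 h; after 24 h at 37 °C, Amplite reagent was dispensed and luminescence recorded 10 min later.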
Rab9 promoter act: activators of Rab9 promoter; 320,000 tested, 2.8% active; Huh7 Rab9 promoter-luciferase reporter, luminescence, 24 h; AID 485297; Potency, µM (series often up to 9.22 µM), most hits filed as activators; further: nearly all actives have a fitted effect of over 60% in size
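Luciferase signal after 10 min detection reagent at ambient indicates Rab9 promoter upregulation; stably transfected Huh7 cells were treated 24 h with compound in DMSO at 37 °C, 5% CO2.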
KinaseGlo FLuc: Kinase-Glo luciferase inhibition (counter-screen) | Potency, µM (titrated, usually from 38.3 µM), most hits filed as inhibitors | AID 1379 | 200,000 tested, 0.28% active | Kinase-Glo luciferase, ATP luminescence, 8 min | Q27757; further: nearly all actives have a fitted effect of over 60% in size
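Recombinant Kinase-Glo luciferase, 10 uM ATP (linear range), luciferin; imidazole pH 7.2 / KCl / MgCl2 / Tween / BSA buffer; 8 min RT; luminescence.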
FLuc modulator: counter-screen for miR-21 project: firefly luciferase inhibitors or activators; purified FLuc, Km substrates, luminescence inhibition; P08659; 360,000 tested, 6.9% active; Potency, µM (top dose mostly 57.5 µM), actives largely listed as inhibitors; further: nearly all actives have a fitted effect of over 55% in size
Target sequence (P08659 whole entry, looked up): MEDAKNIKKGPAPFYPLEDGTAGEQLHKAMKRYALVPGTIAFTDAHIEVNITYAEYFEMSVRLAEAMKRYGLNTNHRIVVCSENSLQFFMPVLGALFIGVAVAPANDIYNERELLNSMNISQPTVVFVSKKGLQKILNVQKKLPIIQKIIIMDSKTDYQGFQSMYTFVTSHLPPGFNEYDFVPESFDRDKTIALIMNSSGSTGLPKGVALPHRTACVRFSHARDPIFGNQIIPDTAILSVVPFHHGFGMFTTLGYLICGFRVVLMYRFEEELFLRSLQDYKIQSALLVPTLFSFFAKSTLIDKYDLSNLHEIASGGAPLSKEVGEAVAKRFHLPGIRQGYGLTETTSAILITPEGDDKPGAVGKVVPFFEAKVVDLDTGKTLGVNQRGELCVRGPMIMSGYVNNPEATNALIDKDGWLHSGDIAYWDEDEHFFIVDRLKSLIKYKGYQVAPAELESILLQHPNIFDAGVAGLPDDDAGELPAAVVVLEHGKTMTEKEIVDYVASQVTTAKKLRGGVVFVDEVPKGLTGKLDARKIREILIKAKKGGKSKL
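Purified P. pyralis luciferase (10nM final) with 10uM D-luciferin and 10uM ATP (Km levels) in 50mM Tris acetate pH 7.5, 10mM Mg acetate, 0.01% Tween-20, 0.05% BSA; qHTS 6-point titration, ~60 µM downward; luminescence read.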
ELG1 genotox: inducers of genotoxicity in HEK293T ELG1-luciferase cells; HEK293T ELG1-luciferase reporter, luminescence, 16 h; Potency, µM (top dose mostly 46 µM), most hits filed as activators; 330,000 tested, 1.3% active; further: nearly all actives have a fitted effect of over 60% in size
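Genotoxic stress is detected as increased luminescence from luciferase-tagged ELG1 in HEK293T cells, measured with ONE-Glo after a 16 hr treatment at 37 °C.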
Numbers stand for hits; . = inactive; ? = inconclusive; / = not tested or not shown; [ ] = another dose, or the depositor's remark. The call rests on the fitted dose curve; in most records, active means well fitted curve in the direction sought with a large enough effect; inconclusive means small, poorly fitted or top-dose-only effect, or another doubt; inactive means no such curve, though single readings can be large; an effect the other way counts as inactive or inconclusive.

SMILES	SMN2 splice enh	NPC1 promoter act	Rab9 promoter act	KinaseGlo FLuc	FLuc modulator	ELG1 genotox
CCOC(=O)C1CCCN(C(=O)c2cc(-c3ccccc3)nc3ccccc23)C1 (stereo not given)	.	.	.	.	?	.
Cc1ccc(C)c(Nc2nc(N)c3ccccc3n2)c1	14µM	2.5µM	2.5µM	.	4.8µM	?
COc1cc2c(cc1N/C=C(\C#N)c1nc(-c3ccc(F)cc3)cs1)oc1ccccc12	/	.	.	/	.	.
Cc1ccc(C)c(NC(=S)N2CCCCC2CO)c1 (stereo not given)	.	.	.	.	.	.
O=C(/C=C/c1ccccc1)NC1CCS(=O)(=O)C1 (stereo not given)	.	.	.	.	.	.
Cn1cnc2c(N/N=C/c3cccs3)ncnc21	/	3.5µM	1.8µM	/	8.5µM	?
COc1ccc(NC(=O)c2cccc(OS(=O)(=O)N(C)C)c2)cc1	11.2µM	1.58µM	2µM	.	6.01µM	.
CN(C)C(=O)c1cn(-c2ccccc2)nc1-c1cccs1	.	.	.	.	?	.
Cc1cc(NC(=O)c2sc3ccccc3c2O)no1	/	1.6µM	3.2µM	/	9.5µM	10µM
O=C(O)c1cc2cc(OCc3ccccc3)ccc2[nH]1	.	.	.	.	19µM	.
O=C(Nc1ccsc1C(=O)O)c1ccccc1	/	.	.	/	23.9µM	.
COc1ccc(CNC(=O)Cn2nc(-c3ccc4c(c3)OCCO4)ccc2=O)cc1	.	.	.	.	.	.
COc1cc(CNC(=O)c2nc(Cn3nc(C)c(Br)c3C)no2)cc(OC)c1	.	.	.	.	.	.
COc1ccccc1N(C(=O)c1snc(C(N)=O)c1N)C(C(=O)NC1CCCC1)c1ccco1 (stereo not given)	.	.	.	.	.	.
CCN(C(=O)CSc1nc2ccccc2n1CC(=O)Nc1ccc(F)cc1F)c1ccccc1	/	/	/	/	.	/
O=C(COc1ccc(Cl)cc1Cl)N/N=C/CCc1ccccc1	.	.	.	.	.	.
COc1c(O)c(O)cc2c1oc1c3cc(C)ccc3oc(=O)c21	.	/	/	.	/	/
CC(C)CNC(=O)NC(=O)COc1ccc(C=O)cc1	.	/	/	.	.	/
COc1ccc(/C=C/C(=O)Nc2nonc2NC(C)=O)cc1	.	.	.	.	24µM	.
COc1cc(O)c(C(=O)/C=C/c2ccccc2)c(OC)c1	.	.	.	.	11µM	.
CC(C)(C)c1ccc(-c2nnc(N)s2)cc1	/	1.4µM	1.4µM	.	1.9µM	?
CCCn1c(=O)c2c(C(=O)OCC)cc(-c3ccco3)nc2n(CCC)c1=O	.	.	.	.	.	.
N/C(=N\OC(=O)C1CCCCC1)c1cccc([N+](=O)[O-])c1	.	.	.	.	10.7µM	?
O=C1COc2ccc(C(=O)COC(=O)CCSc3ccc(Cl)cc3)cc2N1	.	.	.	.	.	.
CC1(C)Cc2c(sc(NC(=O)c3ccc4ncsc4c3)c2C(N)=O)C(C)(C)N1	?	?	?	.	?	16µM
SMILES	SMN2 splice enh	NPC1 promoter act	Rab9 promoter act	KinaseGlo FLuc	FLuc modulator	ELG1 genotox
O=C(Nc1nnc(SCC(=O)N2CCOCC2)s1)c1ccccc1	14µM	.	?	.	2.7µM	?
CC(C)(C)C(=O)NC(=S)NCCc1ccccc1	.	?	?	.	17µM	.
Cc1ccc(-n2ncc3c(=O)n(CC(=O)OCc4ccccc4)cnc32)cc1	.	.	.	.	?	.
Nc1nc(NC(=O)c2cccs2)nn1-c1ccccc1	11µM	2.8µM	2.5µM	.	17µM	?
Oc1ccccc1N=Cc1sc2ccccc2c1Cl	.	.	.	.	2.1µM	.
CC(C)(C)OC(=O)N1CCC(c2c(C(=O)Nc3ccc4c(c3)OCCO4)cnn2-c2ccc(Cl)cc2)CC1	/	/	/	/	.	/
O=C(N/N=C\c1ccc(F)cc1)c1ccc(Cn2cc(Br)c([N+](=O)[O-])n2)o1	.	.	.	.	21µM	.
Cc1ccc(/C=C(\C#N)c2nc(-c3ccc(-c4ccccc4)cc3)cs2)cc1	.	/	/	/	.	/
O=C1Nc2ccccc2C1=Nc1ccc(F)cc1	/	.	.	/	.	.
Clc1ccc2[nH]c(-c3ccccc3)cc2c1	?	3.16µM	2.51µM	.	10.7µM	?
O=C(/C=C/c1ccccc1)Nc1ccc(Br)cn1	11µM	.	1.4µM	.	?	?
Cc1ccc(CONC(=O)c2ccccc2Cl)cc1	/	.	.	/	?	.
COC(=O)N/N=C\c1cc2c(cc1Br)OCO2	.	.	.	.	.	.
COc1ccc(C(=O)Nc2nc3ccccc3[nH]2)cc1	/	0.112µM	?	/	0.19µM	?
C=CCn1cccc(C(=O)Nc2ccc(Cl)cc2)c1=O	/	?	?	/	17µM	?
CCc1ccc(OCCCC(=O)NCc2ccccc2)cc1	.	.	.	.	.	.
O=C(N/N=C\c1cn(-c2ccccc2)nc1-c1ccccc1)c1ccc2c(c1)OCO2	.	.	.	.	4.8µM	.
Cc1csc(NC(=O)c2ccc(COc3ccccc3)o2)n1	/	1µM	?	/	17µM	.
O=C(COc1ccc2c(-c3ccccc3)cc(=O)oc2c1)NCC1CCC(C(=O)O)CC1 (stereo not given)	/	.	.	/	21µM	.
Clc1cccc(Cl)c1-c1noc(-c2ccno2)n1	/	.	.	/	.	.
COCCNC(=O)c1cnn2c1NC(c1ccco1)CC2C(F)(F)F (stereo not given)	.	.	.	.	.	.
O=C(Nc1ccc2c(c1)OCO2)c1ccncc1	.	.	.	.	.	.
CCCCC(=O)Nc1cccc(C(=O)N/N=C/c2ccc(OC)cc2OC)c1	.	.	.	.	17µM	.
CCCc1cc(C(=O)Nc2cccc(Cl)c2)no1	.	.	.	.	1.9µM	14.6µM
O=C(Oc1ccc(OC(=O)c2ccco2)c(S(=O)(=O)c2ccc(Cl)cc2)c1)c1ccco1	.	.	.	.	.	.
SMILES	SMN2 splice enh	NPC1 promoter act	Rab9 promoter act	KinaseGlo FLuc	FLuc modulator	ELG1 genotox
COc1ccc(-c2cc(C(=O)N3CCCC3)c3ccccc3n2)cc1	/	.	?	/	4.3µM	.[9.26 µM]
COc1ccc(-c2noc(CSc3ccccc3)n2)cc1OC	/	?	4µM	/	13µM	.
CC(C)NC(=O)Nc1ccc2c(c1)CC(=O)N([C@@H](C)CO)C[C@H](C)[C@@H](CN(C)C(=O)NC1CCCCC1)O2	/	/	/	/	/	.
COc1ccc(C2C(C)C3(O)CC(C#N)(C(=O)N3)C2(C#N)C#N)cc1 (stereo not given)	/	.	.	/	.	.
CC(C)COc1ccc(-c2nnc(-c3ccncc3)o2)cc1	.	1.1µM	0.63µM	.	3.4µM	.
CC1(C)OC(=O)C(=NNc2ccc(Br)cc2)C(=O)O1	.	.	.	.	19µM	.
O=C(Nc1ccc(F)cc1)c1c(Cl)nc2ccccn12	?	.	.	.	?	?
Cc1cc(=O)[nH]c2nnc(-c3ccc(Br)cc3)n12	/	2.8µM	?	/	0.95µM	?
COc1ccc(-c2nc3ccccc3c(=O)[nH]2)cc1	/	1.4µM	0.71µM	/	3.4µM	9.2µM
O=C(Nc1ccc(Cl)c([N+](=O)[O-])c1)Nc1nc2ccccc2s1	/	.	.	/	?	.
O=[N+]([O-])c1cc(-c2nc(-c3ccncc3)no2)ccc1Cl	.	.	.	.	.	.
CC(=O)c1cccc(NC(=O)Nc2ccc3c(c2)OCO3)c1	/	3.55µM	2.51µM	/	4.78µM	.
O=C(CNc1ccc(F)cc1Cl)Nc1cccc(S(=O)(=O)N2CCCCC2)c1	/	.	.	/	11µM	.
